Source: the supplement of paper PMC9950053
Counter-ions that a name gives are not always drawn.

Tested on: Danio rerio larvae (5 dpf)
Experiment: combined upward orientation toward moving lines (periods 7-14) minus DMSO control (percentage points); higher = more orientation with moving lines than DMSO larvae
Details: 10 µM; exposure time: 3 h pre-incubation + 3 h imaging
Experimental: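 Wild-type 5 dpf zebrafish larvae (n=48 per drug, 96-well plates, 28.5 °C) were exposed to Tocris FDA-approved library compounds at 10 µM (0.1% DMSO) for 3 h before and 3 h during imaging. Images were taken every 6 s during visual and acoustic stimuli, and larvae were tracked with Z-LaP Tracker. Each measure is the treated-group mean minus the DMSO control mean (n=844), in percentage points. This mapping covers compounds with 5-character plate codes.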

Point of comparison: `CCCCCCCN(CC)CCCC(O)c1ccc(NS(C)(=O)=O)cc1` (configuration not stated) [Ibutilide hemifumarate], “combined upward orientation toward moving lines” value -0.0944. Against it:
- CC(=O)Oc1cc2c(s1)CCN(C(C(=O)C1CC1)c1ccccc1F)C2 (configuration not stated) [Prasugrel] — lower, -5.5
- CCCC1O[C@@H]2C[C@H]3[C@@H]4CCC5=CC(=O)C=C[C@]5(C)[C@H]4[C@@H](O)C[C@]3(C)[C@]2(C(=O)CO)O1 (some centres not stated) [Budesonide] — higher, 0.263
- C[C@H]1O[C@H](O[C@H]2[C@H](O)[C@@H](O)[C@@H](O[C@H]3[C@H](O)[C@@H](O)C(O)O[C@@H]3CO)O[C@@H]2CO)[C@H](O)[C@@H](O)[C@@H]1N[C@H]1C=C(CO)[C@@H](O)[C@H](O)[C@H]1O (some centres not stated) [Acarbose] — higher, 4.65
- Cc1cc2c(s1)Nc1ccccc1N=C2N1CCN(C)CC1 [Olanzapine] — higher, 3.25
- OCc1cc(C(O)CNCCCCCCOCCCCc2ccccc2)ccc1O (configuration not stated) [Salmeterol xinafoate] — lower, -1.98
- COc1cc2nccc(Oc3ccc(NC(=O)C4(C(=O)Nc5ccc(F)cc5)CC4)cc3)c2cc1OC — lower, -10.5
- COc1cc([C@@H]2c3cc4c(cc3[C@@H](O[C@@H]3O[C@@H]5CO[C@@H](C)O[C@H]5[C@H](O)[C@H]3O)[C@H]3COC(=O)[C@H]23)OCO4)cc(OC)c1O [Etoposide] — lower, -2.65
- O=C(O)C[C@H](O)C[C@H](O)/C=C/c1c(C2CC2)nc2ccccc2c1-c1ccc(F)cc1 [Pitavastatin calcium] — higher, 2.14
- CNS(=O)(=O)Cc1ccc2[nH]cc(CCN(C)C)c2c1 [Sumatriptan succinate] — lower, -8.09
- CC(=O)Nc1ccc(O)cc1 [Acetaminophen] — lower, -1.22
- OCCN1C[C@H](O)[C@@H](O)[C@H](O)[C@H]1CO [Miglitol] — lower, -1.58
- CN(C)C(=N)NC(=N)N [Metformin hydrochloride] — higher, 1.11
- N#C[C@@H]1C[C@@H]2C[C@@H]2N1C(=O)[C@@H](N)C12CC3CC(CC(O)(C3)C1)C2 [Saxagliptin hydrochloride] — lower, -3.59
- COc1ccccc1Oc1c(NS(=O)(=O)c2ccc(C(C)(C)C)cc2)nc(-c2ncccn2)nc1OCCO [Bosentan] — lower, -0.697
- Clc1ccc2nsnc2c1NC1=NCCN1 [Tizanidine hydrochloride] — lower, -5.19
- CC(C)OC(=O)C(C)(C)Oc1ccc(C(=O)c2ccc(Cl)cc2)cc1 [Fenofibrate] — higher, 6.13
- C#CCN[C@@H]1CCc2ccccc21 [Rasagiline mesylate] — lower, -1.34
- O=c1n(CCCN2CCN(c3cccc(Cl)c3)CC2)nc2ccccn12 [Trazodone hydrochloride] — lower, -3.19
- COc1cc(N)c(Cl)cc1C(=O)NC1CCN(CCCOc2ccc(F)cc2)CC1OC (configuration not stated) [Cisapride] — lower, -4.69
- CC(C)COCC(CN(Cc1ccccc1)c1ccccc1)N1CCCC1 (configuration not stated) [Bepridil hydrochloride] — higher, 3.56
- COc1ccccc1OCC(O)CN1CCN(CC(=O)Nc2c(C)cccc2C)CC1 (configuration not stated) [Ranolazine dihydrochloride] — higher, 4.03
- N#Cc1ccc2[nH]cc(CCCCN3CCN(c4ccc5oc(C(N)=O)cc5c4)CC3)c2c1 [Vilazodone hydrochloride] — lower, -4.15
- OC(c1cc(C(F)(F)F)nc2c(C(F)(F)F)cccc12)C1CCCCN1 (configuration not stated) [Mefloquine hydrochloride] — higher, 5.79
- CNCc1ccc(-c2[nH]c3cc(F)cc4c3c2CCNC4=O)cc1 [Rucaparib camsylate] — higher, 2
- CC[C@H]1OC(=O)[C@H](C)[C@@H](O[C@H]2C[C@@](C)(OC)[C@@H](O)[C@H](C)O2)[C@H](C)[C@@H](O[C@@H]2O[C@H](C)C[C@H](N(C)C)[C@H]2O)[C@](C)(O)C[C@@H](C)CN(C)[C@H](C)[C@@H](O)[C@]1(C)O [Azithromycin] — lower, -3.81
- O=C1CCc2ccc(OCCCCN3CCN(c4cccc(Cl)c4Cl)CC3)cc2N1 [Aripiprazole] — lower, -7.24
- COCCc1ccc(OCC(O)CNC(C)C)cc1 (configuration not stated) [Metoprolol tartrate] — lower, -3.38
- CN[C@H]1CC[C@@H](c2ccc(Cl)c(Cl)c2)c2ccccc21 [Sertraline hydrochloride] — lower, -5.13
- CN(C)CCc1c[nH]c2ccc(C[C@H]3COC(=O)N3)cc12 [Zolmitriptan] — lower, -1.47
- NS(=O)(=O)c1cc2c(cc1Cl)NC(C1CC3C=CC1C3)NS2(=O)=O (configuration not stated) [Cyclothiazide] — lower, -2.57
- CC(C)(C(=O)O)c1ccc(C(O)CCCN2CCC(C(O)(c3ccccc3)c3ccccc3)CC2)cc1 (configuration not stated) [Fexofenadine hydrochloride] — higher, 1.12
- CCCc1nn(C)c2c(=O)[nH]c(-c3cc(S(=O)(=O)N4CCN(C)CC4)ccc3OCC)nc12 [Sildenafil citrate] — higher, 0.372
- CNC(=O)c1cc(Oc2ccc(NC(=O)Nc3ccc(Cl)c(C(F)(F)F)c3)cc2)ccn1 [Sorafenib] — lower, -23.2
- CCc1nc(N)nc(N)c1-c1ccc(Cl)cc1 [Pyrimethamine] — higher, 7.4
- C[C@@H]1C[C@H]2[C@@H]3CCC4=CC(=O)C=C[C@]4(C)[C@@]3(F)[C@@H](O)C[C@]2(C)[C@@]1(O)C(=O)CO [Dexamethasone] — lower, -5.03
- NC(=O)OCC(COC(N)=O)c1ccccc1 [Felbamate] — higher, 4.58
